Screening results (PubChem)
Shown are actives, neighbours in structure and some others; about 11% of the full set was active somewhere.
ALDH1A1 block: qHTS Assay for Inhibitors of Aldehyde Dehydrogenase 1 (ALDH1A1); Aldehyde dehydrogenase 1A1 (Homo sapiens), P00352; Purified ALDH1A1, NADH fluorescence, propionaldehyde substrate; Potency, µM (series often up to 75.3 µM), hits mostly inhibitors; 7.3% of 220,000 active
IMPase Li cell: qHTS Assay for Identifying the Cell-Membrane Permeable IMPase Inhibitors: Potentiation with Lithium; Potency, µM (doses to about 59.4 µM), most hits filed as inhibitors; CHO-M1 cells, IP1 TR-FRET (IP-One), carbachol + lithium; 0.35% of 210,000 active; active = well fitted inhibition curve with a large enough effect; inconclusive = small, poorly fitted or top-dose-only effect; inactive = no such curve, though single readings can be large or run the other way;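 note: IP1 builds up when IMPase is blocked and the TR-FRET signal falls; nearly all actives have a fitted effect of over 50% in size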
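CHO-M1, 2000 cells/well, 16–30 h culture; cpd + low Li+, 30 min 37C; lysis with d2-IP1/Eu-anti-IP1 Ab, 10 min RT; TR-FRET 665/620 ratio and 620 channel; AC50 via Hill.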
PNC assembly inh: High Content Assay for Compounds that inhibit the Assembly of the Perinucleolar Compartment | PC3M PTB-GFP, PNC prevalence imaging, 16 h; stronger effect = lower value | activity change (PNC), negative = inhibition, % at 10 µM | 3.1% of 140,000 active | AID 2417, 2010;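 active = readout at or below -70, meaning at least 70% loss of cells showing the perinucleolar compartment, a nuclear body marking cancer cells; inconclusive = readout between -30 and a set limit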
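PC3M cells stably expressing PTB-GFP, 750–1000 cells/well, treated 16 h at 37 °C with compound (23 nl of library stock), in duplicate. After paraformaldehyde fixation and Hoechst stain, imaged at 20x; PNC prevalence scored by image analysis.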
HPGD inh: qHTS Assay for Inhibitors of HPGD (15-Hydroxyprostaglandin Dehydrogenase); 15-hydroxyprostaglandin dehydrogenase [NAD(+)] (Homo sapiens), P15428; purified HPGD, NADH fluorescence kinetic, PGE2 substrate; Potency, µM, hits mostly inhibitors; 4.3% of 150,000 active; AID 894, 2007
Target sequence (P15428 whole entry, looked up): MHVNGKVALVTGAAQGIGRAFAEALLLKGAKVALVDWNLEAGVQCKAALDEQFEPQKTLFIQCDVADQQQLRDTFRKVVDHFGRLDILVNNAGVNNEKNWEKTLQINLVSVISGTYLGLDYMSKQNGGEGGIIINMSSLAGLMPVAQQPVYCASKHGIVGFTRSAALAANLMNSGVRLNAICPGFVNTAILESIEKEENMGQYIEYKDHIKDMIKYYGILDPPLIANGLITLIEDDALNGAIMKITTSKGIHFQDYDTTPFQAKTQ
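NADH formation kinetics: reaction with 30 uM PGE2 and 1 mM NAD+ (final), 20 nM enzyme, Tris-HCl pH 8 with Tween 20, after 15 min compound preincubation at room temperature. Fluorescence change, last versus first of five reads.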
IMPase cell inh: qHTS Assay for Identifying the Cell-Membrane Permeable IMPase Inhibitors; Inositol monophosphatase 1 (Rattus norvegicus), P97697; CHO-M1 cells, IP1 accumulation, HTRF TR-FRET ratio; inhibition (IP1 accumulation), % at 46.1 µM; 120,000 tested, under 10 active; AID 901, 2007; active = well fitted curve in the direction sought with a large enough effect in the signal ratio, not every such curve was filed as active; inconclusive = small, poorly fitted or top-dose-only effect, or a change in a side signal; inactive = no such curve, though single readings can be large or run the other way; the % refers to the signal ratio;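 note: cells stimulated with carbachol in lithium chloride buffer; higher means more IMPase inhibition seen as more IP1 and lower FRET ratio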
Target sequence (P97697 whole entry, looked up): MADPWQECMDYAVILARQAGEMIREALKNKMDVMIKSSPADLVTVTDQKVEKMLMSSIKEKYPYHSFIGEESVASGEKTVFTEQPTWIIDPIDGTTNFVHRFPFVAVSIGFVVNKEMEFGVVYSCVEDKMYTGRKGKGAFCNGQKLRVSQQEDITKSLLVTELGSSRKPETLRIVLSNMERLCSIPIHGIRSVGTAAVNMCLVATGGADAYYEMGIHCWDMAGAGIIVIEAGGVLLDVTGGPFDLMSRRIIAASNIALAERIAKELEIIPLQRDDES
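Elevated IP1 in lysates lowers TR-FRET signal (665/620 ratio and 620 channel reported). Cells were CHO-M1, given carbachol (50 uM as added) plus 50mM LiCl, pH 7.4, 30 min, 37C; compounds titrated up to 46 uM; AC50 by Hill equation.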
Each line names hits and unclear results; the compound was inactive in the other large screens; ! = repeats disagree. Unless noted, calls come from the whole dose curve; as a rule, active = well fitted inhibition curve with a large enough effect (not every such curve was filed as active); inconclusive = small, poorly fitted or top-dose-only effect, or another doubt; inactive = no such curve, though single readings can be large or run the other way.

COc1ccc(-n2c(=O)c(-c3cccs3)nc3cnc(N4CCN(C)CC4)nc32)cc1	none (no result: PNC assembly inh, HPGD inh, IMPase cell inh)
O=[N+]([O-])c1ccccc1/C=N/NC1=NCCCCC1	ALDH1A1 block inconclusive, IMPase cell inh inconclusive
c1ccc(C(c2ccccc2)N2CCN(c3nc4ccccc4n4cnnc34)CC2)cc1	ALDH1A1 block 14µM (no result: IMPase Li cell, HPGD inh)
COc1ccc(N2C(=O)CC(n3c(CCCCO)nc4ccccc43)C2=O)cc1 (centres undefined)	ALDH1A1 block 3.5µM
CCC(CO)NCc1sccc1C (centres undefined)	ALDH1A1 block 20µM (no result: PNC assembly inh, HPGD inh, IMPase cell inh)
O=C(CSc1ccccn1)C12CC3CC(CC(C3)C1)C2	none (no result: PNC assembly inh, HPGD inh, IMPase cell inh)
O=C(c1csnn1)N1CCC2(CC1)CN(c1cccc(-c3ccccc3)c1)C2	ALDH1A1 block inconclusive, HPGD inh inconclusive (no result: PNC assembly inh, IMPase cell inh)
COc1ccc(OC)c(-c2ccccc2/C=N/NS(=O)(=O)c2ccc(C)cc2)c1	none (no result: IMPase Li cell, PNC assembly inh, HPGD inh, IMPase cell inh)
COc1ccc(C(=O)CC(c2ccccc2)C2CCCCC2=O)cc1 (centres undefined)	ALDH1A1 block 0.5µM
CCCN1C(=O)/C(=c2\sc3nc(=O)c(Cc4ccc(C)cc4)nn3c2=O)c2ccccc21	ALDH1A1 block 6.3µM (no result: PNC assembly inh, HPGD inh, IMPase cell inh)
CC12COC3(C(=O)Nc4ccc5ccccc5c4)CC1CCC32C (centres undefined)	none (no result: PNC assembly inh, HPGD inh, IMPase cell inh)
OCCSCc1ccccc1	none (no result: PNC assembly inh, IMPase cell inh)
Cc1ccc(-n2c(C(C)n3nc(C)c([N+](=O)[O-])c3C)n[nH]c2=S)cc1 (centres undefined)	none
O=C(NCc1ccccc1)C(c1ccc(F)cc1)N(Cc1ccc2c(c1)OCO2)C(=O)Cn1nnc(-c2cccs2)n1 (centres undefined)	ALDH1A1 block 25µM
COc1cc(/C=C2\SC(=S)N(Nc3ccccc3)C2=O)ccc1O	ALDH1A1 block 10µM (no result: IMPase cell inh)
CC(C)(C)NC(=O)C(c1ccncc1)N(C(=O)Cn1nnc(-c2ccc(F)cc2)n1)c1ccc(F)cc1 (centres undefined)	none (no result: PNC assembly inh, HPGD inh, IMPase cell inh)
O=c1[nH]c(/C=C2\C=Nc3ccccc32)c(O)n1Cc1ccccc1F	ALDH1A1 block 12.6µM (no result: PNC assembly inh, HPGD inh, IMPase cell inh)
NNC(=O)c1ccc(N2CCCCCC2)c([N+](=O)[O-])c1	ALDH1A1 block 1.6µM (no result: PNC assembly inh, HPGD inh, IMPase cell inh)
COc1ccc(CCN2C(=O)c3cccc4c(C(=O)N5CCCCC5)ccc(c34)C2=O)cc1OC	ALDH1A1 block 10µM, HPGD inh 13µM
COc1cc([N+](=O)[O-])ccc1NC(=O)Cn1ccsc1=N	ALDH1A1 block 8.9µM (no result: PNC assembly inh, HPGD inh, IMPase cell inh)
O=C(CSc1nncc2ccccc12)N1CCOCC1	ALDH1A1 block inconclusive, HPGD inh 28µM
CC(C)(C)c1ccc(Oc2ccc(NC(=O)C3CC=CCC3C(=O)O)cc2)cc1 (centres undefined)	ALDH1A1 block inconclusive (no result: PNC assembly inh, HPGD inh, IMPase cell inh)
CCCCn1c2c(c(=O)n(C)c1=O)C(c1ccc(OC)cc1)N1CCCCCC1=N2 (centres undefined)	ALDH1A1 block 0.14µM
Cc1ccc(CNC(=O)CSc2n[nH]c(N)n2)cc1	PNC assembly inh -93
O=C1NC(=O)C(c2ccccc2[N+](=O)[O-])=C1Nc1ccc(O)c(Cl)c1	ALDH1A1 block 28µM! (no result: PNC assembly inh)
Cc1cccc(-c2noc(-c3ccoc3C)n2)c1	none (no result: PNC assembly inh, HPGD inh, IMPase cell inh)
Cc1ccc(-c2ccccc2)n1-c1ccc(C(=O)O)cc1	ALDH1A1 block 25µM (no result: IMPase cell inh)
COC(=O)c1sc(S(=O)(=O)Nc2ccc(Br)cc2)c(C(=O)OC)c1C	ALDH1A1 block inconclusive
C=CCSc1nnc(NC(=O)c2ccc(S(=O)(=O)NCC3CCCO3)cc2)s1 (centres undefined)	ALDH1A1 block inconclusive, HPGD inh 18µM
CC(C)OCCCNC(=O)c1sc(=S)n(C)c1N	HPGD inh 28.2µM
CC(C)OC(=O)c1cccc(-c2ccc(C=O)o2)c1	ALDH1A1 block 6.3µM, PNC assembly inh -108 (no result: IMPase cell inh)
CN(Cc1ccc(-n2cccn2)cc1)Cc1nc(-c2cnccn2)no1	none (no result: PNC assembly inh, HPGD inh, IMPase cell inh)
COc1ccc(NC(=S)NC(NC(=O)c2cccc3ccccc23)C(Cl)(Cl)Cl)c([N+](=O)[O-])c1 (centres undefined)	ALDH1A1 block 28µM
O=C(c1cccs1)c1cn(CCOc2ccccc2Cl)c2ccccc12	none (no result: ALDH1A1 block, IMPase Li cell, PNC assembly inh, HPGD inh)
Cc1ccc(OCc2nnc(SCc3cc(=O)[nH]c4ccccc34)n2-c2ccccc2)cc1	HPGD inh 11µM
Nc1cc(Cl)ccc1N1CCCCC1	none (no result: PNC assembly inh, HPGD inh, IMPase cell inh)
O=C(c1ccccc1)c1ccc(-c2ccc(O)cc2)cc1	none (no result: IMPase Li cell, PNC assembly inh, HPGD inh, IMPase cell inh)
COc1ccc2oc(=O)c(C(=O)Oc3ccc(NC(C)=O)cc3)cc2c1	ALDH1A1 block inconclusive, PNC assembly inh inconclusive
